Structures are written as SMILES. In all, about 69,000 compounds went through this assay and about 8,600 (12%) showed an effect of 50% or more. Shown is part of a subset that was picked to be rich in strong results.

For 32 molecules, INHIBITION results are on record in ChEMBL document CHEMBL4513216, “Probing the Open Global Health Chemical Diversity Library for Multistage-Active Starting Points for Next-Generation Antimalarials” (ACS Infect Dis, 2020).

The subject of this test is Plasmodium berghei. In words: Screen against P. berghei liver stage (PbLuc), transformed with Luciferase, at 10uM. The test is classed as functional, HepG2. The conditions noted are these: tested at 10 uM.
`CN(Cc1cccc(-n2cccn2)c1)C(=O)c1cccc(N(C)C)c1`: the INHIBITION is given as 22.1%.

As for `CC(C)n1c(=O)[nH]c2cn(-c3ccc(Br)cc3)c(=O)n21`, the INHIBITION was -17.3%.

For `CCc1ccc(C(=O)NC2CCCN(c3ccn(C)n3)C2=O)o1` (configuration not stated), the INHIBITION is on record as 20.3%.

For the molecule `CN(Cc1noc(-c2ccccc2)n1)C(=O)CSc1nnc(N)s1`, the INHIBITION came to 18.9%.

Regarding `CC(=O)N[C@@H]1CN(S(=O)(=O)Cc2ccccc2)C[C@H]1C(C)C`, the INHIBITION stood at 41.6%.

As to `COc1cc2ccccc2cc1C(=O)N1CCCC(c2nncn2C)C1` (configuration not stated), the INHIBITION was -8.11%.

For the molecule `Cc1cnn(CC(C)NCc2ccc(-n3cccn3)cc2)c1` (configuration not stated), the INHIBITION is -1.58%.

Regarding `CCCN1CCN(Cc2cccc(OCC(N)=O)c2)[C@H]2CS(=O)(=O)C[C@H]21`, the INHIBITION is recorded as 36.8%.

For the molecule `O=C(N1CCC(Oc2ccncc2)C1)C1(c2cccc(F)c2)CC1` (configuration not stated), the INHIBITION worked out at 25.1%.

For the molecule `COC(=O)c1sc2cccc(F)c2c1CNC(=O)C1CC1`, the INHIBITION is reported as 34.6%.

On to `Cc1nc(CCNC(=O)C(N)c2c(C)n[nH]c2C)sc1C` (configuration not stated), for which the INHIBITION is listed as 56%.

Regarding `Cc1ccc(C)c(CS(=O)(=O)CC(=O)NCCCOC(C)C)c1`, the INHIBITION came to -2.19%.

Regarding `O=C1[C@H]2CN(Cc3ccccn3)C[C@H]2CN1c1ccsc1`, the INHIBITION came to 56.7%.

With `Cc1ccc2[nH]c(C3CCN(CC(N)=O)CC3)nc2c1`, the INHIBITION is recorded as -9.51%.

As for `CNC(=O)NCC1CCC2(CCN(c3ncccn3)CC2)CO1` (configuration not stated), the INHIBITION was determined as 15.8%.

As for `O=S(=O)(NCc1ccc(S(=O)(=O)N2CCCC2)s1)c1ccc(F)cc1Cl`, the INHIBITION is on record as 18.3%.

On to `Cc1cnn(CC2CCCN2Cc2noc(C(C)C)n2)c1` (configuration not stated), for which the INHIBITION is given as 25.6%.

Consider `Cc1cnc(NC(=O)C(C)n2ccc(C(F)(F)F)n2)s1` (configuration not stated), for which the INHIBITION is on record as 49.1%.

As to `CN(Cc1c[nH]nc1-c1ccc(F)cc1F)Cc1nccn1C`, the INHIBITION amounted to 52.2%.

Regarding `c1cnc(Nc2cncc(C3CCCN(c4ncccn4)C3)n2)nc1` (configuration not stated), the INHIBITION is -0.371%.

For the molecule `Cc1noc(C[C@@H]2COC[C@H]3CN(S(=O)(=O)C4CC4)C[C@@H]23)n1`, the INHIBITION came out at 24.9%.

As to `O=C(c1cccnc1)N1CCC2(CC1)CN(c1ccccn1)CCO2`, the INHIBITION came to -13.2%.

For `Cc1nc(NCCSc2cnn[nH]2)c2c(C)noc2n1`, the INHIBITION turned out to be 1.56%.

For `c1ccc(-c2noc(CN3CCC(c4ccn[nH]4)CC3)n2)cc1`, the INHIBITION was 35.1%.

Regarding `COCc1noc(CN2CCC3(CC2)[C@H](O)C[C@@H]3OC)n1`, the INHIBITION is on record as 15.8%.

`CCN(CC)C(=O)Cn1c(=O)n(Cc2ccco2)c2ncccc21`: the INHIBITION was 51.5%.

Regarding `COCC(=O)N1CCC2(CC1)COc1ccccc1S(=O)(=O)N(C)C2`, the INHIBITION was determined as 66.8%.

For `Cc1ncc(C(=O)N2C[C@@H]3CC[C@H]2CN(S(=O)(=O)N(C)C)C3)c(C)n1`, the INHIBITION is given as 34.8%.

`CS(=O)(=O)N1CC[C@H]2O[C@H](C(=O)NCCc3ccccn3)CC[C@H]21`: the INHIBITION is on record as 54.7%.

Take `Cc1nccn1C1CCCN(C(=O)c2cnc[nH]2)C1` (configuration not stated): the INHIBITION is given as -9.37%.

Take `CCCNC(=O)CCNc1cncc(-n2nc(C)cc2C)n1`: the INHIBITION was determined as -2.03%.

Take `CCc1cc(C(=O)N[C@@H]2CC[C@@H](N3CCOCC3)[C@@H]2O)no1`: the INHIBITION is listed as 10.9%.
